Data taken from the supplement of paper PMC11732987, “Enantioselective OTUD7B fragment discovery through chemoproteomics screening and high-throughput optimisation” (Communications Chemistry, 2025).

Tests used:
Experiment in all cases: log2 ratio of Biotin-Ahx-Ub-VS probe labelling (fragment/DMSO); higher = less target engagement (more negative = stronger competition), active = hit call of the paper (q ≤ 0.05, log2 ratio ≤ -1)
Details in all cases: compound concentration: 200 uM; treatment time: 3 h
USP42 = target: T1, USP42 (UniProt Q9H9J4)
T1 sequence (whole entry): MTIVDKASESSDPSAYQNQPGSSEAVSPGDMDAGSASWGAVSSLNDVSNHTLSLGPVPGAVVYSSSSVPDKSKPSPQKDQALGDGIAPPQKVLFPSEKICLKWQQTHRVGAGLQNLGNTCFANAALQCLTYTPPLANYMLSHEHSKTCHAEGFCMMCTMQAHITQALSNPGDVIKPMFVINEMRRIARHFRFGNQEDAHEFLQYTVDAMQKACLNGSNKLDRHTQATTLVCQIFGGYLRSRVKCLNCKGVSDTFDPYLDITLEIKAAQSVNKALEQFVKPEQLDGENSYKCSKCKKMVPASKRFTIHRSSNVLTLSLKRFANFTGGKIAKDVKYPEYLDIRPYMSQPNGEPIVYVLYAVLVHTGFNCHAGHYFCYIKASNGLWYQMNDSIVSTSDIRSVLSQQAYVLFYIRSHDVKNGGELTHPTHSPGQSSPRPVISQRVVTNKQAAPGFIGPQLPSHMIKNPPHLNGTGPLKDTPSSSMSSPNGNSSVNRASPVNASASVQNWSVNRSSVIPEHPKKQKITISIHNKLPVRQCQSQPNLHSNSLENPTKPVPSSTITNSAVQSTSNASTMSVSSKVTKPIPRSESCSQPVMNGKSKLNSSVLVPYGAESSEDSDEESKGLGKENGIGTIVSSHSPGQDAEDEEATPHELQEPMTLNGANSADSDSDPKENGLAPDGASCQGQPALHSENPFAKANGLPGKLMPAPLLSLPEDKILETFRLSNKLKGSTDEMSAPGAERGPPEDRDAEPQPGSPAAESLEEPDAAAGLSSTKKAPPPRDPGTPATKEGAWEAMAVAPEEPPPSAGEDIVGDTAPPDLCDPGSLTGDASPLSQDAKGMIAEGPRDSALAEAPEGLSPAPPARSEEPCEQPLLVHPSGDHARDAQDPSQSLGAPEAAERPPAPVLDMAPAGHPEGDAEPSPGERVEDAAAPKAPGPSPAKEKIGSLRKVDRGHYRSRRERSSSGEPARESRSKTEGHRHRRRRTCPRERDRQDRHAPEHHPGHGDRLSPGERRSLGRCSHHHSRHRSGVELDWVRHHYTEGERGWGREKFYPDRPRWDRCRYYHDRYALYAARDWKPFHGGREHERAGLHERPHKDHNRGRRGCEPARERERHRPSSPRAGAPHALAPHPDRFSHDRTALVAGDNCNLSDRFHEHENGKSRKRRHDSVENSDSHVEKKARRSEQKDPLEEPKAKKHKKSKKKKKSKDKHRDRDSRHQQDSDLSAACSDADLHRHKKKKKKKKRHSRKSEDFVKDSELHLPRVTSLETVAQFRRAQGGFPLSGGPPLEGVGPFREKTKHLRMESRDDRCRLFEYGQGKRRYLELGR
Summary of the method: (§1)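 HEK293T lysate (495 µg per sample, in Tris/CHAPS/IGEPAL buffer with protease inhibitors) was treated in triplicate with fragment at 200 µM or with DMSO for 3 h. It was then treated with Biotin-Ahx-Ub-VS (0.5 µM final) for 1 h. Labelled DUBs were NeutrAvidin-enriched, digested with LysC and trypsin, and run by diaPASEF LC-MS/MS. Spectronaut label-free quantities were global-median-normalised. Values are average log2 ratios fragment/DMSO by unpaired t-test, using proteins with ≥2 unique peptides.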

USP46 = USP46 (UniProt P62068)
Chain of USP46 (P62068 whole entry): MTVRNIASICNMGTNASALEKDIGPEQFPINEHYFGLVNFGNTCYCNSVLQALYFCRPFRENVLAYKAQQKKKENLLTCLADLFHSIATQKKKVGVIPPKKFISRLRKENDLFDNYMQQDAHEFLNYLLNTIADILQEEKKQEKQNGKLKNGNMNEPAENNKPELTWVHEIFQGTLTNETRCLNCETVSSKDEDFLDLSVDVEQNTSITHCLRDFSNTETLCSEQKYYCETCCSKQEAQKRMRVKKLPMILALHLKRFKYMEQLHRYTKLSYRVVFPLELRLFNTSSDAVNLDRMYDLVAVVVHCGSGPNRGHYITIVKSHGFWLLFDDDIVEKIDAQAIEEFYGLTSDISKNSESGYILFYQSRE
Summary of the method: as §1

USP47 = target: T2, USP47 (UniProt Q96K76)
T2 sequence (whole entry): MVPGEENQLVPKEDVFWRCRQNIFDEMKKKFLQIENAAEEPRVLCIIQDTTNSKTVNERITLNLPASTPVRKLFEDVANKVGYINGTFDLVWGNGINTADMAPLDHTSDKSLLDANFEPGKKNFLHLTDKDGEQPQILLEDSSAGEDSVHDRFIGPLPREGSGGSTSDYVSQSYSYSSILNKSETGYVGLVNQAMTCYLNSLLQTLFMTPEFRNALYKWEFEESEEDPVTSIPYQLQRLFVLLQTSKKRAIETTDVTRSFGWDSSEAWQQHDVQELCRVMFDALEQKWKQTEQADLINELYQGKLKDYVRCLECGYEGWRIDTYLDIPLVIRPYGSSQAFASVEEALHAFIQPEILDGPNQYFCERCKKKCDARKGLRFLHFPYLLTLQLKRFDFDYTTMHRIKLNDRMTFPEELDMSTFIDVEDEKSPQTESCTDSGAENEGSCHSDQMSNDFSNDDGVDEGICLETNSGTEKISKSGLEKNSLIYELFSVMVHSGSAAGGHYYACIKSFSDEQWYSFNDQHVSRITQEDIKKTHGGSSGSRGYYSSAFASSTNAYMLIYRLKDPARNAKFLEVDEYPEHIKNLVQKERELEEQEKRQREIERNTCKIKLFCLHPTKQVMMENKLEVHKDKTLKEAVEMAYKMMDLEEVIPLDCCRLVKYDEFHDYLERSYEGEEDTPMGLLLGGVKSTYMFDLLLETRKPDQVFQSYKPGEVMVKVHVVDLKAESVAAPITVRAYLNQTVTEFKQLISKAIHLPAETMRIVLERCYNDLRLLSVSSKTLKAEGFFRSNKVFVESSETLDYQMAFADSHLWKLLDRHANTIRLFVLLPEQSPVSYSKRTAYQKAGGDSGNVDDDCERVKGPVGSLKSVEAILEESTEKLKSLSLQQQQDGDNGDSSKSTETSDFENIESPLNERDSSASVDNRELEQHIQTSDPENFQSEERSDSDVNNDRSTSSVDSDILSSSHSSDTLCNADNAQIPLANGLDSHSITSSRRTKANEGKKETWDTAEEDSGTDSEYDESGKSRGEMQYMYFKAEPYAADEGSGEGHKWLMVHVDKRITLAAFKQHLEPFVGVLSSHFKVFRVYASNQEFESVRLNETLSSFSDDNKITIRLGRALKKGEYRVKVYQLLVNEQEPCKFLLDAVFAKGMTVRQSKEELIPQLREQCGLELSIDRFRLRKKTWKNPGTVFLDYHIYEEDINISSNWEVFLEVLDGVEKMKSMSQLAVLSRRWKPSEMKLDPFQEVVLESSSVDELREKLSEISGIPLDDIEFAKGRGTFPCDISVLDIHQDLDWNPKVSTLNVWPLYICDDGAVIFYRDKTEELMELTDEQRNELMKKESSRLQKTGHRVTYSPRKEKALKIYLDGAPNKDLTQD
Summary of the method: as §1

USP48 = target: T3, USP48 (UniProt Q86UV5)
T3 sequence (whole entry): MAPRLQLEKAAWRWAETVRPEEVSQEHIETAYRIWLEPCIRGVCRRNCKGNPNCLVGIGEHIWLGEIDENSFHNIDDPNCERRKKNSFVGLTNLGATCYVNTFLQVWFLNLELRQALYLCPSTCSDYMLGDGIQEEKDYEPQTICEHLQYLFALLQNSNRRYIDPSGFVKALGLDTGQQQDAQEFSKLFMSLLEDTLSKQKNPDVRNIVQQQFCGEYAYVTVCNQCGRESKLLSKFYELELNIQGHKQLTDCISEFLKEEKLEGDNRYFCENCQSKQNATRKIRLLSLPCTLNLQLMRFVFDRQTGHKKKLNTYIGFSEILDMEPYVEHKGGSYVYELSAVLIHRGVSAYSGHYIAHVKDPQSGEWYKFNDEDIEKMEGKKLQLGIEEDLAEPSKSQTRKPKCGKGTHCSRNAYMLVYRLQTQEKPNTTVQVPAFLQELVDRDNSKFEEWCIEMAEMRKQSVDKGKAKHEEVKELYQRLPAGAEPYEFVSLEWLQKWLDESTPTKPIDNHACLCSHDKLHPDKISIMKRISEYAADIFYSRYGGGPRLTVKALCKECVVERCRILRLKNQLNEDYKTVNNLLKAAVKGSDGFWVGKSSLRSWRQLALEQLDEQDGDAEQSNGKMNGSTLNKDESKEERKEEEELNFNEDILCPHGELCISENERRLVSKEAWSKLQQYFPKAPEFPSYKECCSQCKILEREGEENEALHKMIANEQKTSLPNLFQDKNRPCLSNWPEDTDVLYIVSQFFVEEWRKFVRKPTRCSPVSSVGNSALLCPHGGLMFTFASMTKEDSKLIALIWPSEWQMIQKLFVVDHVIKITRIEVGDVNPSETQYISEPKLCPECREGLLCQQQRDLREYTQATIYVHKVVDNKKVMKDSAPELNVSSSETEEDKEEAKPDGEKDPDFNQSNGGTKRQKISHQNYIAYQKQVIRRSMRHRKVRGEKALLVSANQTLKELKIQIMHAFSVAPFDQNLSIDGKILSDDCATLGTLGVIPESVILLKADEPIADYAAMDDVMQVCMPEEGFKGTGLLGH
Summary of the method: as §1

USP5 = target: T4, USP5 (UniProt P45974)
T4 sequence (whole entry): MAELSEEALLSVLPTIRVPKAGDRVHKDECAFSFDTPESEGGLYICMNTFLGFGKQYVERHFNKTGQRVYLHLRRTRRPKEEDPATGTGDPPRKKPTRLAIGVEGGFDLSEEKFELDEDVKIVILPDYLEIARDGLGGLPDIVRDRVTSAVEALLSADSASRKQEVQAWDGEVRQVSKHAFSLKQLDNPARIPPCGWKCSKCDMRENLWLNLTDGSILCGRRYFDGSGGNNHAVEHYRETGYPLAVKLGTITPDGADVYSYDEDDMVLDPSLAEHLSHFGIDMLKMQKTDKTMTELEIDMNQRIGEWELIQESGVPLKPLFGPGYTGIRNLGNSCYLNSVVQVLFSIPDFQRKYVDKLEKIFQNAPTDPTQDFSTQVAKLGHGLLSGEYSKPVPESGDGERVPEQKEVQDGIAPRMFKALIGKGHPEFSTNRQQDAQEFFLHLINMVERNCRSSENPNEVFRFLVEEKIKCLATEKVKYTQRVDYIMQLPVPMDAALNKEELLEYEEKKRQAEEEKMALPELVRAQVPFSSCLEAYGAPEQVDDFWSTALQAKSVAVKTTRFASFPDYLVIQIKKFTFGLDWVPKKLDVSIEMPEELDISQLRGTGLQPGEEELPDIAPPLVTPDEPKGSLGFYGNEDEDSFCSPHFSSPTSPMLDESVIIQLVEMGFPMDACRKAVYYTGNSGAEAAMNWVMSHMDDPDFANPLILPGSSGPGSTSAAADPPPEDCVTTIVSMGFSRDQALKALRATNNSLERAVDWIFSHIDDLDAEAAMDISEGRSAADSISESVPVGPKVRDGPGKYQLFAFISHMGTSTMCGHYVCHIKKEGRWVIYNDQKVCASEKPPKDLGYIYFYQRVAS
Summary of the method: as §1

USP54 = USP54 (UniProt Q70EL1)
Chain of USP54 (Q70EL1 whole entry): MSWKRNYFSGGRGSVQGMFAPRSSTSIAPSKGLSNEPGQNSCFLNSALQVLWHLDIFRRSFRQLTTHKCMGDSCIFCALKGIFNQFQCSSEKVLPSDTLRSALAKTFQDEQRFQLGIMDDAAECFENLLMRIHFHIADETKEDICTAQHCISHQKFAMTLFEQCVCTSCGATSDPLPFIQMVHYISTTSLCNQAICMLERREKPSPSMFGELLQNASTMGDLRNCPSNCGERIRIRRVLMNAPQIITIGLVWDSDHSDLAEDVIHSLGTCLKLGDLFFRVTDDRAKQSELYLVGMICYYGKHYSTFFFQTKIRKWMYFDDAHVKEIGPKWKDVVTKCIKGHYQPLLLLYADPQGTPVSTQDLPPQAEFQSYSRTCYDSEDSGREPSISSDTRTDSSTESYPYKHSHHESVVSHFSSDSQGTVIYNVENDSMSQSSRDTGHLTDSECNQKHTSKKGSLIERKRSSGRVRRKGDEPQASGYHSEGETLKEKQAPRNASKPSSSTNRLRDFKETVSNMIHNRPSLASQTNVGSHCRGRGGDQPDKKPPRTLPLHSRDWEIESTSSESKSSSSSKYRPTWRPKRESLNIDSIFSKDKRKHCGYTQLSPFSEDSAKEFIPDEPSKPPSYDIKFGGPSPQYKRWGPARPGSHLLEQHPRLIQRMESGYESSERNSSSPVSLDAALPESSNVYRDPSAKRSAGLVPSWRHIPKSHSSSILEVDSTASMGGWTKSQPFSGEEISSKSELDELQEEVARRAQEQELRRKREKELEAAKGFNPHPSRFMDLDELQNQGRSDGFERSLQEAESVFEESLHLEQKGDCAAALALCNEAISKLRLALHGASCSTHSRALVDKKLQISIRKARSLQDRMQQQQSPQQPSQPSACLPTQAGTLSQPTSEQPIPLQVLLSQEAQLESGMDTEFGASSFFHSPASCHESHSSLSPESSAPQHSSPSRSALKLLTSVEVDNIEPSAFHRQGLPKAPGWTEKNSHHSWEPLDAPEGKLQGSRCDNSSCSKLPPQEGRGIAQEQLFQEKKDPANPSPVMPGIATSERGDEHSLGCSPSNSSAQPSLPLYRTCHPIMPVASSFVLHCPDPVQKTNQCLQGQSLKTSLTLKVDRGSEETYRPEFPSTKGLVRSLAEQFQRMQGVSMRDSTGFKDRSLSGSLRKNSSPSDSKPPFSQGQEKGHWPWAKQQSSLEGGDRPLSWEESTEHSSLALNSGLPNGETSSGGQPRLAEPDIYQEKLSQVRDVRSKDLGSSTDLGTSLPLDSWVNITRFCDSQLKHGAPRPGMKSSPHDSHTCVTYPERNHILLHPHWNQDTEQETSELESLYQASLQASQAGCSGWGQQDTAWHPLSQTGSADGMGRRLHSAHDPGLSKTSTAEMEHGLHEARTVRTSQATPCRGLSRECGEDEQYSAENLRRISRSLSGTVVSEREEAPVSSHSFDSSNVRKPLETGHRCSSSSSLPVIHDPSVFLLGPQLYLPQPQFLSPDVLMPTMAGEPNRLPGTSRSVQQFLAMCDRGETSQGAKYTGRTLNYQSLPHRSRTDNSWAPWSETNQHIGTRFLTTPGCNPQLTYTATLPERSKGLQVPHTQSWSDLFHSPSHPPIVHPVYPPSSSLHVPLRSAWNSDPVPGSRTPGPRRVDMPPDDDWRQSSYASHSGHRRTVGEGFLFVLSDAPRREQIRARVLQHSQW
Summary of the method: as §1

USP7 = USP7 (UniProt Q93009)
Chain of USP7 (Q93009 whole entry, looked up): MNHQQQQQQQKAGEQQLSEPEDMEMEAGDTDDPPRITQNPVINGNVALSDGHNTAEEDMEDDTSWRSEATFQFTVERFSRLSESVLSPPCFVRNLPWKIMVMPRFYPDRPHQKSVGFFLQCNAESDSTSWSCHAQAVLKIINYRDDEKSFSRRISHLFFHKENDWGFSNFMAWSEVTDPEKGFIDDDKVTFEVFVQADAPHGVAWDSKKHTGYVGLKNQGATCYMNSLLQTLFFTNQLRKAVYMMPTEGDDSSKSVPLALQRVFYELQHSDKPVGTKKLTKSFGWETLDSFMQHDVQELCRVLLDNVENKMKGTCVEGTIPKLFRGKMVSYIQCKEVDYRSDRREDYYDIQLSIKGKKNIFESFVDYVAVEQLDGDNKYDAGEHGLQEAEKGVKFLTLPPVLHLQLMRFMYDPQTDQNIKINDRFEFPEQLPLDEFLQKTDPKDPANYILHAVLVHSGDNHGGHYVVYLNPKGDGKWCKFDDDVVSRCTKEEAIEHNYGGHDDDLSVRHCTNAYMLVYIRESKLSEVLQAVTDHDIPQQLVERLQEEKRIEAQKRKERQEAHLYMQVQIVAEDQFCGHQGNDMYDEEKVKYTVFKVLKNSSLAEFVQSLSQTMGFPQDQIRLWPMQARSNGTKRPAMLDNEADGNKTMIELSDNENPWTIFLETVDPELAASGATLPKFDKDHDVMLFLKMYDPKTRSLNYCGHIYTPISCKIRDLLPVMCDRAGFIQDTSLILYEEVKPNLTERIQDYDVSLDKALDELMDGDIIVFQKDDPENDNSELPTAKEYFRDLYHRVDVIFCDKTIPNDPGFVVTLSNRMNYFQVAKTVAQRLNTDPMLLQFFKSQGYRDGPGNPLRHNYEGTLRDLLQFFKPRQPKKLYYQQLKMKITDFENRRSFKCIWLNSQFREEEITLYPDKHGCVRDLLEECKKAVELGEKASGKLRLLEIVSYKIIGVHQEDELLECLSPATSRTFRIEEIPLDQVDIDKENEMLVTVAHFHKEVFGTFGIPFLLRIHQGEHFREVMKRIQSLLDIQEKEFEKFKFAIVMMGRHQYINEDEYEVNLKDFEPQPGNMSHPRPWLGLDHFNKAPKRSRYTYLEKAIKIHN
Summary of the method: as §1

USP8 = target: T5, USP8 (UniProt P40818)
T5 sequence (whole entry): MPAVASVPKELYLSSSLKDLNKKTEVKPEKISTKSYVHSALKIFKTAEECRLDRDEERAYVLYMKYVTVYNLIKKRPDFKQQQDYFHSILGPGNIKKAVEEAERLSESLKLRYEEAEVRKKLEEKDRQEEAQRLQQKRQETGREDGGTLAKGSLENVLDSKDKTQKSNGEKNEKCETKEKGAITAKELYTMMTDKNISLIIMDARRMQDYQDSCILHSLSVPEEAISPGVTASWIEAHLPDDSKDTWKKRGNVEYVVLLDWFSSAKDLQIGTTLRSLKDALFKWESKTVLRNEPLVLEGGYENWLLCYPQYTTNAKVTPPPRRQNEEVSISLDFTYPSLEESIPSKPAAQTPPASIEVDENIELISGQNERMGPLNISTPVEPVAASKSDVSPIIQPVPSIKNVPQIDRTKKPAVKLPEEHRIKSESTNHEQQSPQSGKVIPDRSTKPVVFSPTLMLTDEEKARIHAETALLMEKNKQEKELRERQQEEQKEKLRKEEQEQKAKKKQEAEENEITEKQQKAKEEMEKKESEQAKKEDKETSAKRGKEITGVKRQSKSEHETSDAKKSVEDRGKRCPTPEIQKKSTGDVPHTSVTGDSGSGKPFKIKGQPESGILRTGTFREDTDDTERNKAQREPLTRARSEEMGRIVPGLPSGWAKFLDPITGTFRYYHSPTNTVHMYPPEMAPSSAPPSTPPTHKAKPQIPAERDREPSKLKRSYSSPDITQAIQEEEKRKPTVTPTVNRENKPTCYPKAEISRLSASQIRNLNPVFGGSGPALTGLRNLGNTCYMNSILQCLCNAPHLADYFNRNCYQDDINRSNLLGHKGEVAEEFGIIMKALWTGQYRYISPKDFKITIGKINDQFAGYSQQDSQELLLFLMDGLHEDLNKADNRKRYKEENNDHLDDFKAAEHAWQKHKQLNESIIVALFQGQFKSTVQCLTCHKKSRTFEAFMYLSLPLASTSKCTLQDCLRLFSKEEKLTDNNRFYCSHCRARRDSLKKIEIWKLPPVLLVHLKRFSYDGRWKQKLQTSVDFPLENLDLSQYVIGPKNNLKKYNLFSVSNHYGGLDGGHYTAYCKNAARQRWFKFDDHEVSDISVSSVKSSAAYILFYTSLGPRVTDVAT
Summary of the method: as §1

Measured: log2 ratio of Biotin-Ahx-Ub-VS probe labelling

O=C(CCl)Nc1cc2c(cc1Cl)OCCCO2
inactive: USP42 0.621 | USP46 0.0317 | USP47 -0.676 | USP48 -0.438 | USP5 0.232 | USP54 -0.0568 | USP7 -0.0845 | USP8 -0.029
